Compounds without any hit were thinned out: in the full panel of roughly 83,000, 20% have a hit.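 Compound tested at a single concentration for 48 hours in 96-well plates; a percent growth value below 10 was scored as active.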 Unmarked numbers belong to inactive results. Active and inactive are the calls of the source.

Some test systems named below: NCI-H23 lung; NCI-H226 lung; NCI-H322M lung; HOP-62 NSCLC; NCI-H460 lung; NCI-H522 lung; A549/ATCC NSCLC; 786-0 renal; COLO 205 colon; DU-145 prostate; MALME-3M melanoma; MDA-MB-231 breast; SF-268 CNS; SF-295 CNS; SF-539 CNS; M14 melanoma; K-562 leukemia; RXF 393 renal; UACC-257 melanoma.
What all share (test): NCI-60 one-dose screen, 48 h (100 = growth as untreated, 0 = no growth, -100 = all killed)
Details in all cases: 10 µM unless noted

In the case of `CC(=Nc1ccccc1)C1=C(O)C(Cc2ccccc2)NC1=O` (stereo not drawn), the growth was -1.27% (active) in the test on NCI-H23 lung; 15.4% in the test with NCI-H226 lung; 45.7% in the test on NCI-H322M lung; 16.7% in the test on HOP-62 NSCLC; 3.86% (active) in the test with NCI-H460 lung; -15.4% (active) with NCI-H522 lung. The growth is -28.9% (active) in the test on A549/ATCC NSCLC; 8.26% (active) in the test with 786-0 renal; -71.8% (active) in the test with COLO 205 colon; -31.5% (active) with DU-145 prostate; 58.6% in the test with MALME-3M melanoma; -1.28% (active) in the test with MDA-MB-231 breast. Further, the growth was 14.1% in the test on SF-268 CNS, -19.1% (active) in the test on SF-295 CNS, -33.8% (active) in the test on SF-539 CNS and -16.6% (active) with M14 melanoma.

As to `CCN(CCO)CCCOc1ccc2c(Nc3cc(CC(=O)Nc4cccc(F)c4)[nH]n3)ncnc2c1`, the growth in the test with NCI-H23 lung is 29.2%; in the test on NCI-H226 lung it was 63.9%; with NCI-H322M lung, 14.4%; in the test with HOP-62 NSCLC, 35.7%; with NCI-H460 lung, 22.6%; in the test with NCI-H522 lung it was 22.9%. Moreover, the growth in the test on A549/ATCC NSCLC is 23.9%; in the test on 786-0 renal, 66.1%; in the test with COLO 205 colon it was -35.6% (active); with DU-145 prostate, 56.6%; in the test with K-562 leukemia, 32%; in the test on MALME-3M melanoma, -17.5% (active). Also, the growth with MDA-MB-231 breast is 39.4%; in the test on RXF 393 renal it was 86.1%; in the test with SF-268 CNS, 56.2%; in the test with SF-295 CNS, 65.4%; in the test with SF-539 CNS, 25.8%; in the test on UACC-257 melanoma it was -23.2% (active). For the same molecule, the growth in the test with M14 melanoma was 4.94% (active).

On to `CNC(=O)CN1CCC(Oc2cc3c(Nc4cccc(Cl)c4F)ncnc3cc2OC)CC1`, for which the growth is 79.7% in the test on NCI-H23 lung; 76.7% with NCI-H226 lung; -5.06% (active) with NCI-H322M lung; 38.3% in the test on HOP-62 NSCLC; 89.9% with NCI-H460 lung; 5.87% (active) with NCI-H522 lung. Further, the growth with A549/ATCC NSCLC was 28.3%; in the test on 786-0 renal, 51.8%; in the test with COLO 205 colon, 61.3%; with DU-145 prostate, 44.9%; in the test on K-562 leukemia, 60.9%; in the test on MALME-3M melanoma, 91.1%. The growth in the test with MDA-MB-231 breast was 43.6%; in the test on RXF 393 renal, 24%; in the test on SF-268 CNS it was 51%; in the test on SF-295 CNS, 76.1%; in the test on SF-539 CNS, 72.8%; in the test with UACC-257 melanoma, 74.4%. For the same molecule, the growth in the test on M14 melanoma was 84.1%.

For `Cc1cc(N2CCOCC2)nc(N(CCNc2ccnc3cc(Cl)ccc23)Cc2cccs2)n1`, the growth in the test with NCI-H23 lung was 35.4%; in the test with NCI-H226 lung, 54.6%; in the test on NCI-H322M lung, 26.9%; in the test with HOP-62 NSCLC it was 19.8%; in the test with NCI-H460 lung, 7.16% (active); with NCI-H522 lung, -21.5% (active). The growth in the test with A549/ATCC NSCLC was 28.7%; in the test on 786-0 renal it was -35.2% (active); with COLO 205 colon, -69.2% (active); in the test with DU-145 prostate, 42%; in the test on K-562 leukemia, 2.63% (active); in the test on MALME-3M melanoma, -18.4% (active). For the same molecule, the growth is -0.994% (active) in the test on MDA-MB-231 breast; -46.5% (active) in the test with RXF 393 renal; 43.8% in the test on SF-268 CNS; -54% (active) in the test on SF-295 CNS; -65.7% (active) in the test on SF-539 CNS; 3% (active) with M14 melanoma.

In the case of `COc1ccc2nc3cc(Cl)ccc3c(Nc3ccc(N(C)C)cc3)c2c1`, the growth in the test with NCI-H23 lung was 91.9%; with NCI-H226 lung, 83.5%; in the test with NCI-H322M lung, 109%; in the test on HOP-62 NSCLC, 89.9%; in the test on NCI-H460 lung, 70.6%; in the test on NCI-H522 lung, 86.6%. In addition, the growth was 69.3% in the test on A549/ATCC NSCLC; 96.9% in the test with 786-0 renal; 84.6% in the test on COLO 205 colon; 91% with DU-145 prostate; 80.2% with K-562 leukemia; 106% in the test on MALME-3M melanoma. The growth with MDA-MB-231 breast is 89.8%; with SF-268 CNS, 94.5%; in the test with SF-295 CNS, 86.8%; in the test with SF-539 CNS, 95.1%.

Turning to `O=C1/C(=C\c2cccc(OCCCCCOc3ccc(Cl)cc3)c2)N=C2SCCCN12`, the growth in the test on NCI-H23 lung is 35%; with NCI-H226 lung it was 60.3%; in the test with NCI-H322M lung, 101%; in the test with HOP-62 NSCLC, 71.1%; with NCI-H460 lung, 60.7%; with NCI-H522 lung, 32.6%. Further, the growth in the test on A549/ATCC NSCLC was 45.5%; in the test on 786-0 renal it was 72.6%; in the test with COLO 205 colon it was 60.1%; in the test with DU-145 prostate it was 84%; with K-562 leukemia, 41.7%; in the test on MDA-MB-231 breast, 54.2%. The growth is 71.2% in the test with RXF 393 renal; 81.3% with SF-268 CNS; 43% in the test with SF-295 CNS; 77.4% in the test on SF-539 CNS; 44.5% with M14 melanoma.

For the molecule `Cn1ccnc1C(=O)/C=C/c1ccc(CC(=O)Nc2ccc(Br)cc2)cc1`, the growth was 24.5% in the test with NCI-H23 lung; 43.2% in the test with NCI-H226 lung; 6.4% (active) with NCI-H322M lung; -32.7% (active) with HOP-62 NSCLC; -11.2% (active) in the test on NCI-H460 lung; 2.89% (active) in the test with NCI-H522 lung. Moreover, the growth is 3.64% (active) in the test on A549/ATCC NSCLC; 7.96% (active) with 786-0 renal; 6.56% (active) in the test on COLO 205 colon; 3.61% (active) in the test with DU-145 prostate; 6.58% (active) with K-562 leukemia; 75.5% with MALME-3M melanoma. Also, the growth with MDA-MB-231 breast is 10.1%; in the test with RXF 393 renal it was 21%; in the test with SF-268 CNS, 16.2%; in the test with SF-295 CNS, 19.4%; in the test on SF-539 CNS, -38.5% (active); with UACC-257 melanoma it was 79.1%. In addition, the growth in the test on M14 melanoma is 53.6%.

Take `COc1cc2nc(Nc3cccc(Cl)c3)nc(N)c2cc1OC`: the growth in the test with NCI-H23 lung is 88.2%; with NCI-H226 lung, 90.3%; with NCI-H322M lung, 89.7%; with HOP-62 NSCLC it was 106%; in the test on NCI-H460 lung, 66.9%; in the test on NCI-H522 lung, 101%. Moreover, the growth with A549/ATCC NSCLC is 73.4%; in the test with 786-0 renal it was 62%; in the test with COLO 205 colon it was -60.1% (active); with DU-145 prostate, 32.3%; in the test on K-562 leukemia it was 24%; in the test with MALME-3M melanoma it was 107%. Also, the growth was 60.3% with MDA-MB-231 breast; 45.4% in the test on RXF 393 renal; 77.1% with SF-268 CNS; 108% in the test with SF-295 CNS; 90.3% in the test on SF-539 CNS; 90.3% in the test on UACC-257 melanoma. Also, the growth with M14 melanoma was 78.4%.

The values are drawn from PubChem BioAssay (NCI).
